In all, about 360,000 compounds went through this assay and about 1,700 (0.47%) were called active. About 2% were inconclusive and are not listed. The list comes from a sample in which actives are over-represented; it also holds similar structures and randomly drawn compounds. Entries that show only a call come without a potency. A number with no mark means an inactive call. Calls follow the shape of the dose curve; as a rule, active = well fitted inhibition curve with a large enough effect; inconclusive = small, poorly fitted or top-dose-only effect; inactive = no such curve, though single readings can be large or run the other way.
Potency is read from the fitted curve at half-maximal effect.

Bifunctional 3'-5' exonuclease/ATP-dependent helicase WRN (Homo sapiens), sequence (Q14191 whole entry, looked up): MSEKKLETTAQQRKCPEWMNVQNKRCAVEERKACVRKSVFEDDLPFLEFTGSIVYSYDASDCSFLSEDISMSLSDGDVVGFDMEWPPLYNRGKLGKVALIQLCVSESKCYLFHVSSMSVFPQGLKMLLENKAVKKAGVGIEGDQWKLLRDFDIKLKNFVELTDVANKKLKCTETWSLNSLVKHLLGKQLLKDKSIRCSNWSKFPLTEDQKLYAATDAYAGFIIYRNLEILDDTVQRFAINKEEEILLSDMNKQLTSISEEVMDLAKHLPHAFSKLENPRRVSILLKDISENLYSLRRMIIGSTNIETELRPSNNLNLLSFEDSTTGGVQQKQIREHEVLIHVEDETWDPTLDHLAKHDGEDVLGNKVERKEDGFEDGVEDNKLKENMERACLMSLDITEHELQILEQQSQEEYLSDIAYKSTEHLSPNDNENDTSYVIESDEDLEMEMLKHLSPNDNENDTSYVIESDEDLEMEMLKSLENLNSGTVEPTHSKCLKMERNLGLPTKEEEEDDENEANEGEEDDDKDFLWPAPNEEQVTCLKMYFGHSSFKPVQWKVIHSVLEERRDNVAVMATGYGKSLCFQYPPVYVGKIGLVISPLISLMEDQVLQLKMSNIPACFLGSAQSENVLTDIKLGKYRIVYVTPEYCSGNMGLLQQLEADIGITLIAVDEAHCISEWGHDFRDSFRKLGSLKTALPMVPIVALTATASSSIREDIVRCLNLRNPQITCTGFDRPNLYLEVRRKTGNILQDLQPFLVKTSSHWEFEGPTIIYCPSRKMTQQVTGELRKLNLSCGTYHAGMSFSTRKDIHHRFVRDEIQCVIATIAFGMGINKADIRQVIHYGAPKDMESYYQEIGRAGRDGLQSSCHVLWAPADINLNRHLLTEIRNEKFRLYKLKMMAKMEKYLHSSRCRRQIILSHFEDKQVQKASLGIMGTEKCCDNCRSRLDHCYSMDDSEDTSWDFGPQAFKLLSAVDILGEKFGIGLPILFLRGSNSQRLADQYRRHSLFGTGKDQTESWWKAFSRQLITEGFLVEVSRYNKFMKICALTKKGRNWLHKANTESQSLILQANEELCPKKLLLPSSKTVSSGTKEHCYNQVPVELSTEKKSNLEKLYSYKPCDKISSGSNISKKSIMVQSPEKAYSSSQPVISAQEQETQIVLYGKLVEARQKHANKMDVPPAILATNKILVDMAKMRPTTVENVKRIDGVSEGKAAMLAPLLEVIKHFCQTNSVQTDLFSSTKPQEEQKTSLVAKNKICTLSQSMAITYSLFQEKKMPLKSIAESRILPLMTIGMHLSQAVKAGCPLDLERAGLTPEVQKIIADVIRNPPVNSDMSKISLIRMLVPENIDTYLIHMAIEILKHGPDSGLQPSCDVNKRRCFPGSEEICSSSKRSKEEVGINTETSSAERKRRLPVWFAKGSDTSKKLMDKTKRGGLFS

The target in this test is Bifunctional 3'-5' exonuclease/ATP-dependent helicase WRN (Homo sapiens) (UniProt Q14191). As to the kind of experiment: qHTS for Inhibitors of WRN Helicase. Also: nearly all actives have a fitted effect of over 55% in size. To be noted: WRN helicase unwinding, fluorescent forked duplex, kinetic; series mostly up to 114 µM. An outline of the steps:
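WRN at 20 nM final was preincubated with compound for 15 min at room temperature; reaction started with 100 nM forked duplex oligonucleotide carrying fluorophore and quencher plus 2 mM ATP (final). Unwinding followed kinetically by red fluorescence (ex 525/em 598 nm).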
A general note: qHTS replaces the single test concentration by a dilution series.
For `CN(CCOc1ccc(CC2SC(=O)NC2=O)cc1)c1ccccn1` (stereo not drawn), the Potency entry was “inactive”.

Consider `COc1c(Br)cc2c(C)c(C(=O)N3CCOCC3)oc2c1Br`, for which the Potency entry is “inactive”.

`COc1ccc(Cn2c(=O)sc3ccccc32)cc1OC`: the Potency entry is “inactive”.

Take `COC(=O)[C@@]1(Cc2ccc(F)cc2)[C@H]2c3cc(C(=O)N4CCCC4)n(C[C@H](O)CO)c3C[C@H]2CN1C(=O)c1ccccc1`: the Potency result was “inactive”.

`O=C(NCCc1ccco1)c1nn(Cc2ccccc2)c(=O)c2ccccc12`: the Potency entry is “inactive”.

On to `N#Cc1c(N2CCCCC2)nc(N)c2c(N)nc(SCC(=O)O)cc12`, for which the Potency was 50.1 µM (active).

On to `C[N+](C)(CCCCCC[N+](C)(C)CCCN1C(=O)c2cccc3cccc(c23)C1=O)CCCN1C(=O)c2cccc3cccc(c23)C1=O`, for which the Potency is 44.7 µM (active).

Take `Cc1ccc(CCC(=O)Nc2ncc(Cc3cc(Cl)ccc3Cl)s2)o1`: the Potency entry is “inactive”.

Consider `CCCCN(C=O)c1c(CC)nc2c(OCc3ccccc3C(=O)OC)cccn12`, for which the Potency entry was “inactive”.

As to `Nc1ccc2nc3c(=O)[nH]c(=S)[nH]c3nc2c1`, the Potency was 7.08 µM (active).

For `O=C1C2C3C=CC(C4CC34)C2C(=O)N1/N=C/c1ccc(-c2ccccc2[N+](=O)[O-])o1` (stereo not drawn), the Potency result is “inactive”.

Take `COC(=O)[C@@]12C[C@@H](CC(=O)NCCCCc3ccccc3)C(=O)N(Cc3ccccc3)C1=CCC(C)(C)C2`: the Potency result is “inactive”.

Regarding `O=C(NNc1c2ccccc2nc2ccccc12)c1cc2ccccc2cc1O`, the activity change, negative = inhibition was -16.5% [at 57.1 µM].

With `CCOc1ccc(OCC)c(NC(=O)CCS(=O)(=O)c2ccc(C)cc2)c1`, the Potency entry is “inactive”.

On to `COCCNC(=O)Nc1ccc2nc(-c3ccco3)c(-c3ccco3)nc2c1`, for which the Potency was 14.1 µM (active).

On to `Cc1ccc(C(=O)NNC(=O)OC(C)(C)C)c(Cl)c1`, for which the Potency result is “inactive”.

As to `COc1ccc(Br)cc1/C=N/Nc1ccc(S(=O)(=O)Nc2ccccc2C(=O)O)cc1[N+](=O)[O-]`, the Potency is 39.8 µM (active).

Regarding `COc1ccc2[nH]c3c(C)c4cc[n+](C)cc4c(C)c3c2c1`, the Potency was 22.4 µM (active).

Consider `Cc1nnsc1S(=O)(=O)Cc1ccccc1Cl`, for which the Potency entry is “inactive”.

As for `COc1ccccc1Cc1c(-c2ccc(Cl)cc2)nc2c3ccccc3ccn12`, the Potency result is “inactive”.

Consider `O=C(CNS(=O)(=O)c1ccc(Br)s1)NCc1ccc2c(c1)OCO2`, for which the Potency entry was “inactive”.

For the compound `O=C(C1CCN(CC2CCCCC2)CC1)N1CCCC1`, the Potency result was “inactive”.

Turning to `CN(C)NC(=O)C(NC(=O)c1ccc(N)cc1)C12CC3CC(CC(C3)C1)C2` (stereo not drawn), the Potency result is “inactive”.

Regarding `O=C(O)CSc1ccc(S(=O)(=O)N2CCCC2)cn1`, the Potency entry was “inactive”.

On to `COc1ccc(C(O)c2nc(-c3ccc(OC)nc3)cs2)cc1` (stereo not drawn), for which the Potency result was “inactive”.

For `C#CCOCCOCCOCCNc1nc(N2CCN(C(=O)[C@H](CO)n3cc([C@@H](N)C(C)C)nn3)CC2)nc(N2CCN(C(=O)[C@H](CCC(=O)O)n3cc([C@@H](N)[C@H](C)CC)nn3)CC2)n1`, the Potency entry is “inactive”.

Consider `O=C1Nc2ccc(Br)cc2/C1=N/N=C/C1=C(N2CCOCC2)C(=C\c2ccccc2)/CC1`, for which the Potency result was “inactive”.

As for `O=C(COC(=O)c1cnccn1)Nc1ccc(Cl)cc1C(F)(F)F`, the Potency entry is “inactive”.

As for `COc1ccc(N(CC(=O)NCCSCc2cccc(Cl)c2)S(C)(=O)=O)cc1`, the Potency entry is “inactive”.

As to `Cc1ccc2c(NC(=O)C3CC3)cccc2n1`, the Potency entry is “inactive”.

Take `CCCCCCc1cc2cc(-c3nnc(-c4ccccc4)o3)c(=O)oc2cc1O`: the Potency was 56.2 µM (active).

Consider `COCCNC(=O)CSc1nc(N)c(NC(=O)c2ccco2)c(=O)[nH]1`, for which the Potency entry was “inactive”.

Consider `COc1ccc(S(=O)(=O)N2CCN(CC(=O)N3c4ccccc4CC3C)CC2)cc1OC` (stereo not drawn), for which the Potency result is “inactive”.

As to `NC(=O)CSC1=Nc2ccccc2C2=NC(CCC(=O)NCc3ccc(F)cc3)C(=O)N12` (stereo not drawn), the Potency result is “inactive”.

Take `CC(C)C[C@H]1CNC(=S)N1C[C@H]1CCCN1C[C@H](Cc1ccc(O)cc1)N1C[C@H](Cc2ccc(O)cc2)N(CC2CCCCC2)C1=S`: the Potency result is “inactive”.

Regarding `CCOC(=O)c1cc(-c2ccc(F)cc2)n(CC(=O)NCc2ccccn2)c1C`, the Potency result is “inactive”.

On to `N#C/C(=C\C1=C(N2CCOCC2)C(=C\c2ccccc2)/CC1)C(=O)Nc1ccccc1F`, for which the Potency was 15 µM (active).

Take `C=C1C(=O)OC2C1CCC(C)=CCCC1(C)OC21` (stereo not drawn): the Potency result is “inactive”.

Consider `O=c1[nH]c2ccccc2n2c(-c3ccccc3)nnc12`, for which the Potency was 20 µM (active).

As for `O=C1NC[C@H](CCCCN2CCN(CCc3ccccc3)C(=O)C2=O)N(CC2CCCCC2)C1=O`, the Potency entry is “inactive”.

On to `Cc1ccc(S(=O)(=O)N2CCC(=O)N([C@H](COCc3ccccc3)Cc3ccccc3)CC2)cc1`, for which the Potency entry was “inactive”.

In the case of `Cc1cc(C(=O)OC(C)C(=O)Nc2cccc(S(=O)(=O)N3CCOCC3)c2)c(C)o1` (stereo not drawn), the Potency result is “inactive”.

For the compound `CC(=O)Nc1ccc(S(=O)(=O)NCC(=O)OCc2cc(=O)oc3ccc4ccccc4c23)cc1`, the Potency entry was “inactive”.

On to `O=S(=O)(NC1CC1)c1ccc(Cl)cc1`, for which the Potency entry is “inactive”.

Consider `CSc1nnc(C2CCCN(CC(=O)Nc3ccccc3N3CCOCC3)C2)n1C(C)C` (stereo not drawn), for which the Potency result was “inactive”.

Take `CCc1ccccc1NC(=O)CN(c1ccc(OC)cc1OC)S(=O)(=O)c1ccccc1[N+](=O)[O-]`: the Potency result is “inactive”.

In the case of `CC(=O)CSc1nc(CCc2ccccc2)c(C#N)c(=O)[nH]1`, the activity change, negative = inhibition was -3.59% [at 57.1 µM].

`O=C(CN1C(=O)c2cccc3cccc1c23)Nc1ccccc1`: the activity change, negative = inhibition is -0.0297% [at 11.6 µM].

Take `O=S(=O)(Nc1ccc(O)c2ccccc12)c1ccc(OC(F)(F)F)cc1`: the Potency was 56.2 µM (active).

For the compound `S=c1[nH]nc(-c2cc(-c3ccccc3)n[nH]2)n1/N=C/c1c2ccccc2cc2ccccc12`, the Potency is 50.1 µM (active).

Turning to `CC12CCC(C(=O)N(CCC#N)CCC#N)(CC1=O)C2(C)C` (stereo not drawn), the Potency result is “inactive”.

In the case of `C=CC(=O)Nc1ccc(Nc2ccnc(Nc3ccc(N4CCN(C)CC4)cc3)n2)cc1`, the Potency is 50.1 µM (active).

For the compound `COC(=O)c1ccc(C(NC(=O)OCc2ccccc2)/C(C)=C/[C@@H](C)C(=O)NCc2ccc(OC)c(OC)c2)cc1` (stereo partly drawn), the Potency result was “inactive”.

Turning to `CN(C)c1nc(NN)nc(Nc2ccc(F)cc2)n1`, the Potency entry was “inactive”.

As to `CCOC(=O)c1[nH]c2ccc(OC)cc2c1NC(=O)N1CCOCC1`, the Potency result is “inactive”.

For `O=C(CSC(=S)N1CCOCC1)c1ccccc1`, the Potency result is “inactive”.

With `C[C@H]1CN([C@@H](C)CO)C(=O)CCCn2nncc2CO[C@@H]1CN(C)S(=O)(=O)c1cccc(C#N)c1`, the Potency result was “inactive”.

For the compound `CS(=O)(=O)N1CCCCC1c1cc(C(=O)NCc2ccccc2)no1` (stereo not drawn), the Potency result is “inactive”.

Consider `CC(C)c1ccc(NC(=O)CCN2C(=O)c3ccc([N+](=O)[O-])cc3C2=O)cc1`, for which the Potency entry is “inactive”.

Turning to `CN1CCN(c2ccc(NC(=O)c3cc(Cl)c4c(c3)OCCO4)cc2)CC1`, the Potency result was “inactive”.

Consider `FC(F)(F)c1cccc(-c2nc3ccccc3n2C(c2ccccc2)c2nc3ccccc3[nH]2)c1` (stereo not drawn), for which the Potency entry was “inactive”.

`COc1ccc(NC(=O)c2cc(-c3cc(OC)c(OC)c(OC)c3)nc3ccccc23)c(OC)c1`: the Potency result is “inactive”.

Consider `CCOC(=O)N1CCN(C(=O)c2ccc(CN(c3ccc(C)c(C)c3)S(C)(=O)=O)cc2)CC1`, for which the Potency entry was “inactive”.

On to `CC1CCCN(CCCNC(=O)CN2C(=O)COc3ccc(S(=O)(=O)N4CCOCC4)cc32)C1` (stereo not drawn), for which the Potency entry was “inactive”.

On to `O=C(Cn1nnc2ccccc2c1=O)NCc1ccc(Cl)cc1`, for which the Potency result was “inactive”.

As for `C#CCOCCOCCOCCNc1nc(N2CCOCC2)nc(N2CCN(C(=O)[C@H](Cc3ccc(O)cc3)n3cc(CCO)nn3)CC2)n1`, the Potency entry is “inactive”.

Regarding `O=C(CC1SC(N2CCOCC2)=NC1=O)Nc1ccccc1F` (stereo not drawn), the Potency result was “inactive”.

With `O=C(CSc1nnc(-c2ccncc2)o1)NCc1ccc(Cl)cc1`, the Potency entry is “inactive”.

For `Cc1ccc(Cc2cnc(N)s2)o1`, the Potency is 44.7 µM (active).

As for `CC(=O)N(C1=C(Cl)C(=O)c2ccccc2C1=O)c1ccc(C(=O)O)cc1`, the Potency is 35.5 µM (active).

With `C=CCN1CCN(c2ccncc2S(=O)(=O)N2CCN(C)CC2)CC1`, the Potency result was “inactive”.

Turning to `C/C(CC(O)(/C=N/O)c1ccccc1)=N\O` (stereo not drawn), the Potency entry is “inactive”.

`[O-][n+]1c2c(nn1-c1ccc(Cl)c(Cl)c1)-c1nonc1CC2`: the Potency entry is “inactive”.

For `Clc1ccccc1CSc1nnc(-c2ccco2)c(-c2ccco2)n1`, the Potency is 50.1 µM (active).

With `Cc1cc(C)c(S(=O)(=O)c2ccccc2)c(OC(=O)c2c(F)cccc2Cl)n1`, the Potency entry is “inactive”.

As to `CCc1nc2ccc(C(=O)NCc3ccc(OC)cc3)cn2c1N(CC)Cc1cccc(Br)c1`, the Potency entry is “inactive”.

Regarding `COc1cc(O)c2c(=O)c3c(O)c(O)ccc3oc2c1OC`, the Potency result is “inactive”.

Regarding `COC(=O)/C=C\C(=O)Nc1cccc([N+](=O)[O-])c1`, the Potency is 28.2 µM (active).

As to `O=C(O)C(c1ccccc1)N1C(=O)/C(=C\c2ccc(-c3cccc(Cl)c3)o2)SC1=S` (stereo not drawn), the Potency was 44.7 µM (active).

As for `O=c1/c(=C/c2ccc(CNS(=O)(=O)c3ccccc3)o2)sc2n1CCN=2`, the Potency result is “inactive”.

On to `CC1CCCC(NC(=O)c2cc(-c3ccncc3)nc3ccccc23)C1C` (stereo not drawn), for which the Potency entry is “inactive”.

Take `COc1ccc(OC(C)C(=O)Nc2cccnc2)cc1` (stereo not drawn): the Potency entry was “inactive”.

Turning to `N#Cc1ccc(OCC(=O)NC(=O)NC2CCS(=O)(=O)C2)cc1` (stereo not drawn), the Potency result is “inactive”.

On to `CCOC(=O)N1CCN(C(=O)COC(=O)c2cccc(S(C)(=O)=O)c2)CC1`, for which the Potency result was “inactive”.

In the case of `O=C(c1ncn2c1c(=O)[nH]c1ccccc12)N1CCc2ccccc2C1`, the Potency entry is “inactive”.

Turning to `O=C1CC2(CCCCC2)Oc2ccc(OCC(=O)N3CCOCC3)cc21`, the Potency entry is “inactive”.

`COc1ccc(Cl)cc1NC(=O)CCS(=O)(=O)c1ccc(Br)cc1`: the Potency is 44.7 µM (active).

In the case of `c1ccc(CSc2nnc(-c3ccco3)c(-c3ccco3)n2)cc1`, the Potency is 28.2 µM (active).

As for `COC(=O)C1=CN(c2c(C)cc(C)cc2C)C(N)=C(C#N)C1c1cccc(F)c1` (stereo not drawn), the Potency result is “inactive”.

Turning to `COc1ccc(Br)c(Cn2c(C)c(C(=O)NCc3cccs3)sc2=O)c1`, the Potency entry was “inactive”.

Regarding `CCCCn1c(SCc2ncc(-c3ccccc3)o2)nc2cc(S(N)(=O)=O)ccc21`, the Potency entry was “inactive”.

For `CC(C)C[C@H]1CN([C@@H](Cc2ccccc2)CN2CCC[C@@H]2CN2C(=O)C(=O)NC[C@@H]2Cc2ccc(O)cc2)C(=O)C(=O)N1CCc1ccccc1`, the Potency result was “inactive”.

For the compound `O=C1Nc2ccccc2-n2nnnc2C1N1CCN(c2cccc(C(F)(F)F)n2)CC1` (stereo not drawn), the Potency result is “inactive”.

With `Cc1nnc(-c2ccc(Oc3ccc(C)c(C)c3)c([N+](=O)[O-])c2)o1`, the Potency entry was “inactive”.

On to `CCc1nnc(NC(=O)c2ccco2)s1`, for which the Potency entry was “inactive”.

Turning to `C#CCOCCOCCOCCNc1nc(N2CCN(C(=O)[C@H](CCC(=O)O)n3cc(C(N)CO)nn3)CC2)nc(N2CCN(C(=O)[C@H](Cc3ccc(O)cc3)n3cc(C(N)[C@H](C)CC)nn3)CC2)n1` (stereo partly drawn), the Potency result is “inactive”.

As for `COc1cc(/C=C2/SC(=S)N(Cc3ccccc3)C2=O)cc(OC)c1O`, the Potency is 10 µM (active).

Regarding `O=C(N/N=C/c1sc(N2CCCCC2)nc1-c1cccs1)c1cccnc1`, the Potency entry is “inactive”.

(Values after PubChem BioAssay AID651768 (National Center for Advancing Translational Sciences (NCATS), 2012).)
